Our source for the binding signal values is publication PMC12820563, “FoxP3 forms a head-to-head dimer in vivo and stabilizes its multimerization on adjacent microsatellites”.

In all, about 16,000 sequences were measured (“rpm ratio (pull-down/input)”: median about 0.5, highest 2% from about 5.5 on). Only a selection was taken, and the highest values are over-represented in it overall.

For this assay, the target named is T1, MBP-FoxP3dN (Mus musculus, UniProt Q99JB6 188-423).
T1 sequence: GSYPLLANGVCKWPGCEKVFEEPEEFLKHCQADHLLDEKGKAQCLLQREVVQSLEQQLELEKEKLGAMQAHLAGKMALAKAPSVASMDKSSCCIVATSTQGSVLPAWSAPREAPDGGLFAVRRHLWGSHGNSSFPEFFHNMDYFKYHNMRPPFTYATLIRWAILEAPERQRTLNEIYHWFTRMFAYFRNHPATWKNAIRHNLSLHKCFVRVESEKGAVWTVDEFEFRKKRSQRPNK
The assay can be described thus: PD-seq (MBP pull-down with sequencing); 20 mM Tris-HCl pH 7.5, 100 mM NaCl, 1.5 mM MgCl2, 0.4 uM protein, 0.1 uM dsDNA library, 30 min, room temperature, amylose pull-down; high values mean tight binding. Conditions: protein: recombinant; tags: His6-MBP; chain copies: 2; dsDNA, one strand shown. The method, boiled down: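 In Tris pH 7.5 buffer with NaCl and MgCl2, 0.4 µM His6-MBP-tagged mouse FoxP3 or FoxP1 fragment lacking the N-terminus, from E. coli, met 0.1 µM Klenow-filled double-stranded degenerate DNA library for 30 min at room temperature. Three washes on amylose resin followed capture of the complexes, then proteinase K release of DNA, PCR barcoding and Illumina sequencing. Binding is taken as pooled-replicate reads-per-million enrichment of pull-down relative to input.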
With “GATGATTGTTCTCCCAGCTGATGAATTGCCATTTTCGAGTAAACAAATTTTCCTAATCTTTCTGTTCAAGCGCCATCTAC”, the binding signal is 1.02 RPM ratio (pull-down/input). The value for “GATGATTGTTCTCCCAGCTGATGAATTTTTCCGTTCGAGTAAACAAATTTTCCTAATCTTTCTGTTCAAGCGCCATCTAC” was 0.238 RPM ratio (pull-down/input). For the sequence “GATGATTGTTCTCCCAGCTGATGAATTATACACGTCGAGTAAACAAATTTTCCTAATCTTTCTGTTCAAGCGCCATCTAC”, the binding signal is 0.65 RPM ratio (pull-down/input). With “GATGATTGTTCTCCCAGCTGATGAATTGTACGTATCGAGTAAACAAATTTTCCTAATCTTTCTGTTCAAGCGCCATCTAC” the figure was 0.769 RPM ratio (pull-down/input); with “GATGATTGTTCTCCCAGCTGATGAATTTCTGGTGTCGAGTAAACAAATTTTCCTAATCTTTCTGTTCAAGCGCCATCTAC”, 0.353 RPM ratio (pull-down/input); with “GATGATTGTTCTCCCAGCTGATGAATTTTGGTCGTCGAGTAAACAAATTTTCCTAATCTTTCTGTTCAAGCGCCATCTAC”, 0.496 RPM ratio (pull-down/input). The value for “GATGATTGTTCTCCCAGCTGATGAATTTTACGCGTCGAGTAAACAAATTTTCCTAATCTTTCTGTTCAAGCGCCATCTAC” was 0.624 RPM ratio (pull-down/input); that for “GATGATTGTTCTCCCAGCTGATGAATTCCTACGGTCGAGTAAACAAATTTTCCTAATCTTTCTGTTCAAGCGCCATCTAC” was 0.213 RPM ratio (pull-down/input). Turning to “GATGATTGTTCTCCCAGCTGATGAATTGATAATCTCGAGTAAACAAATTTTCCTAATCTTTCTGTTCAAGCGCCATCTAC”, the binding signal is 0.411 RPM ratio (pull-down/input). For the sequence “GATGATTGTTCTCCCAGCTGATGAATTTTTGACCTCGAGTAAACAAATTTTCCTAATCTTTCTGTTCAAGCGCCATCTAC”, the binding signal is 0.237 RPM ratio (pull-down/input). On to “GATGATTGTTCTCCCAGCTGATGAATTACGTTGGTCGAGTAAACAAATTTTCCTAATCTTTCTGTTCAAGCGCCATCTAC”, for which the binding signal was 1.3 RPM ratio (pull-down/input). With “GATGATTGTTCTCCCAGCTGATGAATTGTATTTGTCGAGTAAACAAATTTTCCTAATCTTTCTGTTCAAGCGCCATCTAC” the figure was 6.43 RPM ratio (pull-down/input); with “GATGATTGTTCTCCCAGCTGATGAATTTTGTGTCTCGAGTAAACAAATTTTCCTAATCTTTCTGTTCAAGCGCCATCTAC”, 4.27 RPM ratio (pull-down/input); with “GATGATTGTTCTCCCAGCTGATGAATTATGCAGCTCGAGTAAACAAATTTTCCTAATCTTTCTGTTCAAGCGCCATCTAC”, 3.11 RPM ratio (pull-down/input). With “GATGATTGTTCTCCCAGCTGATGAATTAGTGCATTCGAGTAAACAAATTTTCCTAATCTTTCTGTTCAAGCGCCATCTAC” the figure was 7.28 RPM ratio (pull-down/input); with “GATGATTGTTCTCCCAGCTGATGAATTGTTGTTATCGAGTAAACAAATTTTCCTAATCTTTCTGTTCAAGCGCCATCTAC”, 6.7 RPM ratio (pull-down/input); with “GATGATTGTTCTCCCAGCTGATGAATTTAGTTTCTCGAGTAAACAAATTTTCCTAATCTTTCTGTTCAAGCGCCATCTAC”, 2.13 RPM ratio (pull-down/input). As to “GATGATTGTTCTCCCAGCTGATGAATTAACAATGTCGAGTAAACAAATTTTCCTAATCTTTCTGTTCAAGCGCCATCTAC”, the binding signal is 0.512 RPM ratio (pull-down/input). With “GATGATTGTTCTCCCAGCTGATGAATTGCTGCATTCGAGTAAACAAATTTTCCTAATCTTTCTGTTCAAGCGCCATCTAC” the figure was 6.8 RPM ratio (pull-down/input); with “GATGATTGTTCTCCCAGCTGATGAATTTCGTCAATCGAGTAAACAAATTTTCCTAATCTTTCTGTTCAAGCGCCATCTAC”, 0.411 RPM ratio (pull-down/input); with “GATGATTGTTCTCCCAGCTGATGAATTTGCTGTCTCGAGTAAACAAATTTTCCTAATCTTTCTGTTCAAGCGCCATCTAC”, 6.16 RPM ratio (pull-down/input). Consider “GATGATTGTTCTCCCAGCTGATGAATTTGTAATATCGAGTAAACAAATTTTCCTAATCTTTCTGTTCAAGCGCCATCTAC”, for which the binding signal was 1.95 RPM ratio (pull-down/input). The value for “GATGATTGTTCTCCCAGCTGATGAATTGATTGTCTCGAGTAAACAAATTTTCCTAATCTTTCTGTTCAAGCGCCATCTAC” was 2.86 RPM ratio (pull-down/input); that for “GATGATTGTTCTCCCAGCTGATGAATTGCGCGTGTCGAGTAAACAAATTTTCCTAATCTTTCTGTTCAAGCGCCATCTAC” was 4.88 RPM ratio (pull-down/input); that for “GATGATTGTTCTCCCAGCTGATGAATTTGCCGATTCGAGTAAACAAATTTTCCTAATCTTTCTGTTCAAGCGCCATCTAC” was 0.474 RPM ratio (pull-down/input). Regarding “GATGATTGTTCTCCCAGCTGATGAATTGGTTATGTCGAGTAAACAAATTTTCCTAATCTTTCTGTTCAAGCGCCATCTAC”, the binding signal was 2.38 RPM ratio (pull-down/input). The value for “GATGATTGTTCTCCCAGCTGATGAATTGGTGGCTTCGAGTAAACAAATTTTCCTAATCTTTCTGTTCAAGCGCCATCTAC” was 0.748 RPM ratio (pull-down/input). The value for “GATGATTGTTCTCCCAGCTGATGAATTTAGCCTCTCGAGTAAACAAATTTTCCTAATCTTTCTGTTCAAGCGCCATCTAC” was 5.79 RPM ratio (pull-down/input). With “GATGATTGTTCTCCCAGCTGATGAATTGTGCCTGTCGAGTAAACAAATTTTCCTAATCTTTCTGTTCAAGCGCCATCTAC” the figure was 6.42 RPM ratio (pull-down/input); with “GATGATTGTTCTCCCAGCTGATGAATTGTGCTTGTCGAGTAAACAAATTTTCCTAATCTTTCTGTTCAAGCGCCATCTAC”, 5.16 RPM ratio (pull-down/input).

Regarding “GATGATTGTTCTCCCAGCTGATGAATTTATCGCCTCGAGTAAACAAATTTTCCTAATCTTTCTGTTCAAGCGCCATCTAC”, the binding signal was 1.07 RPM ratio (pull-down/input). “GATGATTGTTCTCCCAGCTGATGAATTGAATATTTCGAGTAAACAAATTTTCCTAATCTTTCTGTTCAAGCGCCATCTAC”: the binding signal was 0.671 RPM ratio (pull-down/input).

As for “GATGATTGTTCTCCCAGCTGATGAATTTCTAATTTCGAGTAAACAAATTTTCCTAATCTTTCTGTTCAAGCGCCATCTAC”, the binding signal was 0.301 RPM ratio (pull-down/input). With “GATGATTGTTCTCCCAGCTGATGAATTATGTTTGTCGAGTAAACAAATTTTCCTAATCTTTCTGTTCAAGCGCCATCTAC” the figure was 7.57 RPM ratio (pull-down/input); with “GATGATTGTTCTCCCAGCTGATGAATTATGACACTCGAGTAAACAAATTTTCCTAATCTTTCTGTTCAAGCGCCATCTAC”, 2.61 RPM ratio (pull-down/input); with “GATGATTGTTCTCCCAGCTGATGAATTGTGATGTTCGAGTAAACAAATTTTCCTAATCTTTCTGTTCAAGCGCCATCTAC”, 4.21 RPM ratio (pull-down/input).

Take “GATGATTGTTCTCCCAGCTGATGAATTTGATTATTCGAGTAAACAAATTTTCCTAATCTTTCTGTTCAAGCGCCATCTAC”: the binding signal is 4.96 RPM ratio (pull-down/input). In the case of “GATGATTGTTCTCCCAGCTGATGAATTCCTTTGGTCGAGTAAACAAATTTTCCTAATCTTTCTGTTCAAGCGCCATCTAC”, the binding signal is 0.395 RPM ratio (pull-down/input).

In the case of “GATGATTGTTCTCCCAGCTGATGAATTAACATAATCGAGTAAACAAATTTTCCTAATCTTTCTGTTCAAGCGCCATCTAC”, the binding signal is 0.409 RPM ratio (pull-down/input). As for “GATGATTGTTCTCCCAGCTGATGAATTAGATAGCTCGAGTAAACAAATTTTCCTAATCTTTCTGTTCAAGCGCCATCTAC”, the binding signal was 0.537 RPM ratio (pull-down/input).
